Bioassay records: PubChem BioAssay, National Center for Advancing Translational Sciences (NCATS)
Sfp inh: blocks B. subtilis Sfp PPTase activity. Q9F4F7. Biochemical Sfp PPTase activity, qHTS. Potency, µM, without a hit: largest response in the series, negative = inhibition, actives largely listed as inhibitors. hit rate 3.5% among 310,000. AID 1490;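 also: the enzyme is Sfp with the accession as filed and its product quenches rhodamine fluorescence; 0% = enzyme reaction without inhibitor and -100% = no enzyme wells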
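Sfp 15 nM + cpd, 15 min RT; start w/ rhodamine-CoA 5 uM, BHQ-2-YbbR 12.5 uM (final); 50 mM Hepes pH 7.6, 10 mM MgCl2, 0.01% NP-40, 0.01% BSA; read 525/598 nm at 0 and 30 min.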
JMJD2A Tudor: blocks the human JMJD2A Tudor domain; O75164; AlphaScreen JMJD2A-Tudor / H3K4me3 peptide binding; Potency, µM (doses to about 114 µM), without a hit: top-dose activity change, negative = inhibition, hits mostly inhibitors; hit rate 4.4% among 390,000; AID 504339; also: % is scaled to controls: 0 for no effect and ±100 for the full control effect; nearly all actives have a fitted effect of over 50% in size
HP1b binding inh: blocks HP1-beta chromodomain binding to methylated histone tails; P83916; AlphaScreen HP1-beta / biotin-H3K9me3 peptide binding; Potency, µM (highest dose often 114 µM), for the others: at the top dose activity change, negative = inhibition, hits mostly inhibitors; hit rate 0.56% among 390,000; also: nearly all actives have a fitted effect of over 70% in size
Target sequence (P83916 whole entry, looked up): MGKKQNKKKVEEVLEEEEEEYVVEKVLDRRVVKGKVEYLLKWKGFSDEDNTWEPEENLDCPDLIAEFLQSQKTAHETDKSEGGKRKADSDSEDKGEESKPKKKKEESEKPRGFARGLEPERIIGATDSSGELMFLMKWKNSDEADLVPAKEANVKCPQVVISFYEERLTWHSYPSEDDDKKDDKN
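Compound inhibition of the preformed complex between 50 nM HP1-beta and 50 nM biotinylated H3K9me3 peptide was read by AlphaScreen. Buffer was PBS pH 7.4 with 0.01% Tween-20. Incubations ran 30 min at room temperature, with 10 ug/mL donor/acceptor beads.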
G9a block: G9a (human) methyltransferase inhibition; G9a H3K9 monomethylation, AlphaScreen, 2 h; Potency, µM (highest dose often 102 µM), without a hit: top-dose activity, negative = inhibition, hits mostly inhibitors; hit rate 8.8% among 350,000; AID 504332; also: % is scaled to controls: 0 for no effect and ±100 for the full control effect; nearly all actives have a fitted effect of over 75% in size
Target sequence (Q96KQ7 913-1193 limits assumed): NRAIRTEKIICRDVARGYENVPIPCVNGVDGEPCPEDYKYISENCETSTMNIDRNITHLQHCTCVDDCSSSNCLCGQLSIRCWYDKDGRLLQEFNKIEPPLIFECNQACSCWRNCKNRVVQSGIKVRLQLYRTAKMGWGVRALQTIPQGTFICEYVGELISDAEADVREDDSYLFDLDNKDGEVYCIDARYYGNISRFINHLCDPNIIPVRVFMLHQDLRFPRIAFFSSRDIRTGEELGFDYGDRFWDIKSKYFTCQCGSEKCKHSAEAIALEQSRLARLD
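AlphaScreen read-out: biotin-H3K9 peptide (500 nM) methylation by 20 nM enzyme with 20 uM SAM, 2 h at room temperature after 15 min compound preincubation; anti-monomethyl H3K9 antibody plus donor/acceptor beads, 10 min dark.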
BAZ2B block: blocks human BAZ2B. AlphaScreen BAZ2B-H3K14Ac peptide displacement. Potency, µM (top dose mostly 114 µM), for inactives: at the highest dose activity change, negative = inhibition, hits mostly inhibitors. hit rate 4.4% among 360,000; also: % is scaled to controls: 0 for no effect and ±100 for the full control effect; nearly all actives have a fitted effect of over 60% in size
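Protein-peptide AlphaScreen: BAZ2B 50 nM, b-H3K14Ac 50 nM, 1x PBS pH 7.4 + 0.01% Tween-20. Preincubation 30 min RT; cpd 30 min RT (top 110 uM); beads 20 min RT, light-protected.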
PLK1 PBD inh: blocks phosphopeptide binding to human PLK1 polo-box domain; Plk1 PBD binding of FITC phosphopeptide, fluorescence polarization; Potency, µM, inactives show max response, negative = inhibition, actives largely listed as inhibitors; hit rate 2.8% among 360,000; also: series mostly up to about 57 µM; % is scaled to controls: 0 for no effect and ±100 for the full control effect; nearly all actives have a fitted effect of over 65% in size
Starred values were filed as active, the others as inactive; ? = inconclusive; · = no result shown; [ ] = remark or other dose. Rows were chosen to be rich in hits. Some 12% of all compounds tested hit in one or more screens of this group. Calls follow the shape of the dose curve; as a rule, active = well fitted curve in the direction sought with a large enough effect; inconclusive = small, poorly fitted or top-dose-only effect, or another doubt; inactive = no such curve, though single readings can be large; an effect the other way counts as inactive or inconclusive. Potency is read from the fitted curve at half-maximal effect.

SMILES	Sfp inh	JMJD2A Tudor	HP1b binding inh	G9a block	BAZ2B block	PLK1 PBD inh
Cc1ccc(N2C(=O)c3n[nH]c(C)c3C2c2cccnc2)cc1 (stereo not given)	6.6%	-6.0%	33.0%	50.1µM*	-7.7%	-1.5%
Cc1ccc(S(=O)(=O)N2[C@@H](c3cccc(Cl)c3)C(C(=O)O)=CC[C@H]2c2ccc(Cl)cc2)cc1	·	-23.9%	26.3%	10.7%[2.33 µM]	8.9%	26.7µM*
CC(C)c1cc(-c2n[nH]c(=S)n2Cc2ccccc2)cs1	-3.7%	-27.3%	0.0%	?	-12.5%	-12.1%
Cc1cc(NC(=O)CCN2C(=O)/C(=C\c3ccccc3Cl)SC2=S)no1	50.1µM*	-5.6%	32.7%	8.1%	-6.3%	2.7%
O=C(Nc1cc(C(F)(F)F)ccc1Cl)C(Sc1cccc[n+]1[O-])c1ccccc1 (stereo not given)	-11.1%	?	5.7%	8.91µM*	-8.8%	?
COc1cc(/C=C2\SC(c3ccccc3)=NC2=O)cc(Cl)c1O	7.94µM*	6.31µM*	12.6µM*	-157.3%[59 µM]	35.5µM*	10.6µM*
Cc1cccc(C)c1Nc1c(-c2ccccn2)nc2ccc(Cl)cn12	·	?	7.7%	23.5%[59 µM]	?	·
CN1C/C(=C\c2ccc(N3CCOCC3)cc2)C(=O)/C(=C/c2ccc(N3CCOCC3)cc2)C1	-18.6%	?	?	?	50.1µM*	29.7%
Fc1ccc(Sc2ccccc2CNC2=NCCN2)cc1	1.9%	-14.2%	10.0%	6.31µM*	-5.4%	-4.5%
O=C1Nc2ccc(S(=O)(=O)Nc3ccccc3O)c3cccc1c23	·	-22.3%	19.1%	12.6µM*	-26.1%	·
COC(=O)N/N=C\c1cccc(OC(=O)c2cccs2)c1	6.2%	-12.6%	34.8%	15.0%[59 µM]	-12.0%	-2.8%
Cc1onc(-c2ccc(Cl)cc2)c1-c1ccnc(SCC(=O)Nc2cc(Cl)cc(Cl)c2)n1	12.9%	-8.8%	7.3%	22.4%[59 µM]	-0.9%	-4.7%
COC(=O)c1sc(C(=O)OC)c(C(=O)OC)c1C(=O)OC	25.8%	-1.4%	42.6%	?	1.5%	-1.3%
C/C(N)=C(/C#N)C(=O)COC(=O)c1cccc(C)c1O	7.4%	7.8%	35.9%	3.4%	-6.9%	3.2%
CC(=O)NC1=CC(=O)c2nonc2C1=O	·	?	-7.7%[57 µM]	·	·	·
CCCCCc1c2c(cc(O)c1C(=O)O)OC(=O)c1c(cc(OC)cc1C(=O)CCCC)O2	6.1%	-30.6%	22.0%	-11.9%[59 µM]	79.4µM*	26.7µM*
CN1CCCN(S(=O)(=O)c2cccc(C#N)c2)CC1	-8.7%	-8.1%	48.2%	56.2µM*	-18.5%	-6.3%
Cc1nc2scc(-c3ccccc3)c2c(=O)n1N	-25.7%	-20.4%	-0.7%	2.6%[59 µM]	3.0%	-2.8%
CC(C)(C)C(=O)c1sc(Nc2ccccc2)nc1N	?	56.2µM*	?	25.1µM*	50.1µM*	-8.7%
Cc1ccc(/C=C2\SC(=S)N(C(Cc3ccccc3)C(=O)O)C2=O)cc1 (stereo not given)	-8.6%	?	-14.4%	?	?	?
Cc1ccccc1CN1CCCN(CC(=O)Nc2ccc(F)cc2)S1(=O)=O	·	-15.7%	37.3%	-2.1%[59 µM]	-8.6%	·
CC1(C)Cc2noc(N)c2C(C)(C)N1O	?	31.6µM*	16.6%	?	-7.0%	-0.6%
O=C(CCc1ccccc1)Nc1ccc(S(=O)(=O)N2CCCC2)cc1	-8.5%	0.3%	49.0%	·	-2.9%	2.7%
O=C(NCCCN1CCOCC1)c1cccc(S(=O)(=O)N2CCN(c3ccccc3)CC2)c1	·	-18.9%	7.8%	-40.5%	4.2%	-6.4%
CCCCNC(=S)NNC(=O)c1cc(-c2cccnc2)nc2ccccc12	9.6%	-18.8%	19.5%	79.4µM*	-14.1%	-4.7%
O=C(Nc1ccc(-n2ccc(C(F)(F)F)n2)cc1)c1cccs1	2.9%	4.1%	39.9%	7.1%	-1.5%	2.2%
COc1ccc(N2CCN(C(=O)Cc3coc4cc(C)ccc34)CC2)cc1	4.3%	-29.7%[57.1 µM]	-12.2%	44.7µM*	39.8µM*	-7.5%
CCN(CC)CCNC(=O)c1ccc(Cn2c(=O)c3cccn3c3cccnc32)cc1	·	-4.8%	30.2%	0.9%[59 µM]	-20.4%	·
